Data: PubChem BioAssay AID1159580 (chemical genetic matrix, 2015)
The campaign covered roughly 5,500 compounds. About 2,000 (36%) were called active. About 18% were inconclusive and are not listed. Rule as the data show it: active = normalized growth mostly below about 0.91 (no sharp cut-off); inconclusive = no clear call, values can overlap the other calls; inactive = mostly above about 0.92. Some of the results follow.

Assay: chemical genetic growth profiling, strain panel (AID 1159580);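 also: tested at 20 µM; growth read once vehicle control cultures reached saturation at 30 °C; 1 = growth at the plate median or of vehicle wells; lower values mean less growth of the strain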
Settings: growth OD

Measured: normalized growth

C[C@]12C=CC(=O)C=C1CCC1C2C(=O)C[C@@]2(C)C1CC[C@]2(O)C(=O)CO (stereo partly specified)
inactive: S. cerevisiae deletion strains, locus YJR075W, strain HOC1, active compounds read low 0.985 | S. cerevisiae deletion strains, locus YKL009W, strain mrt4, active compounds read low 0.979 | S. cerevisiae deletion strains, locus YKL068W, active compounds read low 0.989 | S. cerevisiae deletion strains, locus YKL085W, strain MDH1 (second series), active compounds read low 0.998 | S. cerevisiae deletion strains, locus YKL085W, strain MDH1, active compounds read low 0.998 | S. cerevisiae deletion strains, locus YKL160W, strain elf1, active compounds read low 0.97 | S. cerevisiae deletion strains, locus YKL190W, strain CNB1, active compounds read low 0.989 | S. cerevisiae deletion strains, locus YKR001C, strain vps1, active compounds read low 0.995 | S. cerevisiae deletion strains, locus YKR026C, strain gcn3, active compounds read low 0.997 | S. cerevisiae deletion strains, locus YKR091W, strain srl3, active compounds read low 0.997 | S. cerevisiae deletion strains, locus YLL001W, strain dnm1, active compounds read low 0.955 | S. cerevisiae deletion strains, locus YLL026W, active compounds read low 0.986 | S. cerevisiae deletion strains, locus YLL041C, strain sdh2, active compounds read low 0.994 | S. cerevisiae deletion strains, locus YLR027C, strain aat2, active compounds read low 0.978 | S. cerevisiae deletion strains, locus YLR039C, strain RIC1, active compounds read low 0.993 | S. cerevisiae deletion strains, locus YLR058C, strain SHM2, active compounds read low 0.978 | S. cerevisiae deletion strains, locus YLR102C, strain apc9, active compounds read low 0.99 | S. cerevisiae deletion strains, locus YLR113W, strain HOG1, active compounds read low 1.03 | S. cerevisiae deletion strains, locus YLR221C, strain rsa3, active compounds read low 1.01 | S. cerevisiae deletion strains, locus YLR258W, strain gsy2, active compounds read low 1.02 | S. cerevisiae deletion strains, locus YLR262C, strain YPT6 (second series), active compounds read low 0.986 | S. cerevisiae deletion strains, locus YLR262C, strain YPT6, active compounds read low 0.968 | S. cerevisiae deletion strains, locus YLR268W, strain sec22, active compounds read low 1.05 | S. cerevisiae deletion strains, locus YLR320W, strain mms22, active compounds read low 0.985 | S. cerevisiae deletion strains, locus YLR330W, strain CHS5, active compounds read low 0.998 | S. cerevisiae deletion strains, locus YLR342W, strain FKS1 (second series), active compounds read low 1.01 | S. cerevisiae deletion strains, locus YLR342W, strain FKS1, active compounds read low 0.978 | S. cerevisiae deletion strains, locus YLR357W, strain rsc2, active compounds read low 0.992 | S. cerevisiae deletion strains, locus YLR370C, strain arc18, active compounds read low 0.994 | S. cerevisiae deletion strains, locus YLR371W, strain rom2, active compounds read low 0.974 | S. cerevisiae deletion strains, locus YLR384C, strain iki3, active compounds read low 0.985 | S. cerevisiae deletion strains, locus YLR418C, strain cdc73, active compounds read low 0.985 | S. cerevisiae deletion strains, locus YML016C, strain PPZ1, active compounds read low 0.991 | S. cerevisiae deletion strains, locus YML032C, strain rad52, active compounds read low 1.01 | S. cerevisiae deletion strains, locus YML120C, strain ndi1, active compounds read low 0.986 | S. cerevisiae deletion strains, locus YML124C, strain tub3, active compounds read low 0.983 | S. cerevisiae deletion strains, locus YMR058W, strain fet3, active compounds read low 0.996 | S. cerevisiae deletion strains, locus YMR078C, strain ctf18, active compounds read low 0.979 | S. cerevisiae deletion strains, locus YMR125W, strain sto1, active compounds read low 0.987 | S. cerevisiae deletion strains, locus YMR129W, active compounds read low 1 | S. cerevisiae deletion strains, locus YMR205C, strain PFK2, active compounds read low 0.988 | S. cerevisiae deletion strains, locus YMR223W, strain ubp8, active compounds read low 0.963 | S. cerevisiae deletion strains, locus YMR231W, strain pep5, active compounds read low 1.02 | S. cerevisiae deletion strains, locus YMR263W, strain SAP30, active compounds read low 0.992 | S. cerevisiae deletion strains, locus YMR307W, strain GAS1, active compounds read low 0.991 | S. cerevisiae deletion strains, locus YNL067W, strain RPL9B, active compounds read low 0.992 | S. cerevisiae deletion strains, locus YNL071W, strain lat1, active compounds read low 1.01 | S. cerevisiae deletion strains, locus YNL153C, strain GIM3, active compounds read low 0.99 | S. cerevisiae deletion strains, locus YNL183C, strain NPR1, active compounds read low 0.986 | S. cerevisiae deletion strains, locus YNL209W, strain ssb2, active compounds read low 1.01 | S. cerevisiae deletion strains, locus YNL233W, strain BNI4, active compounds read low 0.997 | S. cerevisiae deletion strains, locus YNL248C, strain rpa49, active compounds read low 1 | S. cerevisiae deletion strains, locus YNL250W, strain rad50, active compounds read low 0.981 | S. cerevisiae deletion strains, locus YNL271C, strain bni1, active compounds read low 0.999 | S. cerevisiae deletion strains, locus YNL298W, strain CLA4, active compounds read low 0.982 | S. cerevisiae deletion strains, locus YNL307C, strain MCK1, active compounds read low 0.998 | S. cerevisiae deletion strains, locus YNL322C, strain KRE1 (second series), active compounds read low 0.998 | S. cerevisiae deletion strains, locus YNL322C, strain KRE1, active compounds read low 0.994 | S. cerevisiae deletion strains, locus YNR049C, strain mso1, active compounds read low 0.999 | S. cerevisiae deletion strains, locus YNR052C, strain pop2, active compounds read low 0.995 | S. cerevisiae deletion strains, locus YOL006C, strain TOP1, active compounds read low 0.938 | S. cerevisiae deletion strains, locus YOL012C, strain htz1 0.891 | S. cerevisiae deletion strains, locus YOL147C, strain pex11, active compounds read low 0.999 | S. cerevisiae deletion strains, locus YOR001W, strain rrp6, active compounds read low 0.976 | S. cerevisiae deletion strains, locus YOR061W, strain CKA2, active compounds read low 0.963 | S. cerevisiae deletion strains, locus YOR069W, strain VPS5, active compounds read low 0.997 | S. cerevisiae deletion strains, locus YOR070C, strain gyp1, active compounds read low 1.01 | S. cerevisiae deletion strains, locus YOR080W, strain dia2, active compounds read low 0.992 | S. cerevisiae deletion strains, locus YOR083W, strain WHI5, active compounds read low 0.964 | S. cerevisiae deletion strains, locus YOR106W, strain vam3, active compounds read low 0.993 | S. cerevisiae deletion strains, locus YOR136W, strain idh2, active compounds read low 0.982 | S. cerevisiae deletion strains, locus YOR144C, strain elg1, active compounds read low 0.985 | S. cerevisiae deletion strains, locus YOR184W, strain ser1, active compounds read low 0.973 | S. cerevisiae deletion strains, locus YOR231W, strain MKK1, active compounds read low 1.01 | S. cerevisiae deletion strains, locus YOR265W, strain rbl2, active compounds read low 0.993 | S. cerevisiae deletion strains, locus YOR270C, strain vph1, active compounds read low 1.02 | S. cerevisiae deletion strains, locus YOR290C, strain snf2, active compounds read low 1.03 | S. cerevisiae deletion strains, locus YOR316C, strain cot1, active compounds read low 0.985 | S. cerevisiae deletion strains, locus YPL051W, strain arl3, active compounds read low 0.989 | S. cerevisiae deletion strains, locus YPL055C, strain LGE1, active compounds read low 0.94 | S. cerevisiae deletion strains, locus YPL078C, strain atp4, active compounds read low 0.955 | S. cerevisiae deletion strains, locus YPL106C, strain sse1, active compounds read low 1.01 | S. cerevisiae deletion strains, locus YPL240C, strain hsp82, active compounds read low 0.987 | S. cerevisiae deletion strains, locus YPL241C, strain CIN2, active compounds read low 0.997 | S. cerevisiae deletion strains, locus YPL256C, strain CLN2, active compounds read low 1.05 | S. cerevisiae deletion strains, locus YPR119W, strain clb2, active compounds read low 0.982 | S. cerevisiae deletion strains, locus YPR141C, strain kar3, active compounds read low 0.98 | S. cerevisiae deletion strains, locus YPR163C, strain tif3, active compounds read low 0.986 | S. cerevisiae deletion strains, locus YPR167C, strain met16, active compounds read low 0.996 | S. cerevisiae deletion strains, strain wtn01, active compounds read low 0.992 | S. cerevisiae strains, strain wild type, active compounds read low 0.986
